The values that follow come from ChEMBL document CHEMBL3988442, “University of Dundee, Small-Polar-MMV Screening Library” (2021).

Design in all cases: scale not given: direction of the effect not stated beside the values
Test [1] deals with Protein translocase subunit SecA (Escherichia coli (strain K12)) (UniProt P10408). The test is described as follows: Assay to Identify E. coli SecA ATPase Inhibitors. The test is classed as functional. To be noted: 30 µM.
Test [2] concerns the target T1, Ubiquitin-activating enzyme e1, putative (Leishmania donovani (strain BPK282A1)) (UniProt E9BSI1).
T1 sequence (whole entry): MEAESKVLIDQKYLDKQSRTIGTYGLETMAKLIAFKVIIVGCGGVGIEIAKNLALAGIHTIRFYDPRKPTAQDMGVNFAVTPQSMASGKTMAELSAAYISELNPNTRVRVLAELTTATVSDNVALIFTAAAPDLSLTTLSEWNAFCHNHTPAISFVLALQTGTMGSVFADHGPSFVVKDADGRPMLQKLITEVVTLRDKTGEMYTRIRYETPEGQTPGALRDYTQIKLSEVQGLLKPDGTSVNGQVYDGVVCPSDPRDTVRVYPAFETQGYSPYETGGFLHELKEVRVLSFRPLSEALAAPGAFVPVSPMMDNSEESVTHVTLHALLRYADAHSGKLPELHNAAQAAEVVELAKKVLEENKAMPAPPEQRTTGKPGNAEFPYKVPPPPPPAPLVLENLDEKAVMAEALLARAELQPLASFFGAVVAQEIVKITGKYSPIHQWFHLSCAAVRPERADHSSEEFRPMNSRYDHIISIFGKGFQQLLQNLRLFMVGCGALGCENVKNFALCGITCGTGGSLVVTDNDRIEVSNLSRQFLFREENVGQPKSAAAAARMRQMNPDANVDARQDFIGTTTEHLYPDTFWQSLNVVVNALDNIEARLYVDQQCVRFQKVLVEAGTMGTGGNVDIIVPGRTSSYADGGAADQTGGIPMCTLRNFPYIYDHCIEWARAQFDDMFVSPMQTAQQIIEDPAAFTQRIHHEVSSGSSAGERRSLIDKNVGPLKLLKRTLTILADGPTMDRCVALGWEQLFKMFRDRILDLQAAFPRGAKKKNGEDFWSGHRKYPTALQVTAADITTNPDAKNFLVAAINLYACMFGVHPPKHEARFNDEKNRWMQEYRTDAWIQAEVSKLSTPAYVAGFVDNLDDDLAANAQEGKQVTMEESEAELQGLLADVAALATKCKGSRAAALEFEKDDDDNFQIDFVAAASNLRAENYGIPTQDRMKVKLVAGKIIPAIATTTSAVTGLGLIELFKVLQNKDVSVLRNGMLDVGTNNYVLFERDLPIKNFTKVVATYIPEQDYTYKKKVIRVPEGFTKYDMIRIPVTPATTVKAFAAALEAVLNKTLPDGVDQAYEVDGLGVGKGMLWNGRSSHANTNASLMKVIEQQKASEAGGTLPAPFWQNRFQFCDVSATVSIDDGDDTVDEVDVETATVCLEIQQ
As to the kind of experiment: Leishmania donovani Ubiquitin Activating Enzyme (LdE1). It counts as functional. To be noted: 30 µM.

Test [3] has as its target AMP-activated protein kinase, AMPK (Homo sapiens) (UniProt P54646+O43741+P54619+Q9UGJ0+Q9Y478+Q13131+Q9UGI9). The test is described as follows: AMP-dependent Kinase enzyme assay. An in vitro enzyme assay that detects ADP turnover that is directly proportional to AMPK activity. This uses naive AMPK that is activated during the assay with MK-8722. The test is classed as functional. To be noted: 30 µM.

For test [4], the target named is Sialic acid-binding Ig-like lectin 9 (Homo sapiens) (UniProt Q9Y336). As to the kind of experiment: Hs-Siglec9 ALPHAscreen SOP 20170721. To be noted: 10 µM. On the technique in general: Bead proximity is the source of the signal in Alpha formats.
Chain of Sialic acid-binding Ig-like lectin 9 (Homo sapiens) (Q9Y336 whole entry): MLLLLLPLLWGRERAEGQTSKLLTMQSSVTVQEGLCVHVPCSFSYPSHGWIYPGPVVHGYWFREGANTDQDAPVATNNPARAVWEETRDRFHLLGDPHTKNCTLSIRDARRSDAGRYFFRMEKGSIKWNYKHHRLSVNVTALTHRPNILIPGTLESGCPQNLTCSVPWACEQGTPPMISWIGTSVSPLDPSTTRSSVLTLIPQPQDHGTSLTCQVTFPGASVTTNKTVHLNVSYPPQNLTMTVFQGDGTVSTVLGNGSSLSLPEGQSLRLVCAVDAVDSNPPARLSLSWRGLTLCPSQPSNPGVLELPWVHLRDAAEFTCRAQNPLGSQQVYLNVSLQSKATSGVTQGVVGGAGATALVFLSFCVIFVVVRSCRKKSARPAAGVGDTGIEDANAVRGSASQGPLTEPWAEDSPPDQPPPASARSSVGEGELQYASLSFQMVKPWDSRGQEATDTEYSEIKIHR
The subject of another test is Trypanosoma cruzi. The test is described as follows: Trypanosoma cruzi phosphomannomutase and mannose-1-phosphate guanylyltransferase assay. It counts as functional. The settings on record: 10 µM.
Test [5] deals with T2, Arginase-2, mitochondrial (Homo sapiens) (UniProt P78540).
T2 sequence (whole entry): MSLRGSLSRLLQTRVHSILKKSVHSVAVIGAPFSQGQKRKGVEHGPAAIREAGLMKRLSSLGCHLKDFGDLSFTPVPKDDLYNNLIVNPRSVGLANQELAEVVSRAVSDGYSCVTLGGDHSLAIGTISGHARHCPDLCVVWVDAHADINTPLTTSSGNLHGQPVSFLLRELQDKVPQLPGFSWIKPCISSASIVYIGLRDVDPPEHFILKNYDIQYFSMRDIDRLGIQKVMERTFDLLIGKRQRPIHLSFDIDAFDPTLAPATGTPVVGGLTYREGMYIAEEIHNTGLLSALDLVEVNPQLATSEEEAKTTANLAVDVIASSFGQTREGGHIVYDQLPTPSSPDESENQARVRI
The test is described as follows: in vitro enzyme assay to detect the production of urea directly proportional to the activity of Arginase II. Note: in the data most compounds retested in dose-response had high values. It counts as functional. To be noted: 33.3 µM.

Test [6] deals with T3, Proteasome subunit beta (Trypanosoma cruzi) (UniProt O96673).
T3 sequence (whole entry): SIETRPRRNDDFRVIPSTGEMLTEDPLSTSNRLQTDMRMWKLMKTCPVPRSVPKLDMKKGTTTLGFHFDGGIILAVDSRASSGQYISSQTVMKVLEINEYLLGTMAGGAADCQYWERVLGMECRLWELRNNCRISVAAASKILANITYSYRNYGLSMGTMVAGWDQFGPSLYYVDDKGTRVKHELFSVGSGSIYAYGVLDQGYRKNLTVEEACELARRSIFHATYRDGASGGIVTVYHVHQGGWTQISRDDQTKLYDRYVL
The test is described as follows: Trypanosoma cruzi proteasome chymotrypsin-like activity (TcProtChymo) assay. Note: in the data most compounds retested in dose-response had high values. The test is classed as functional. To be noted: 9.37 µM.

For the next test, the species on record is Homo sapiens. As to the kind of experiment: To identify inhibition of the IFN signalling (Jak-Stat) pathway via expression of an eGFP reporter gene under the control of an IFN-stimulated response element (ISRE) containing MxA promoter. It counts as functional. The settings on record: 30 µM.
Test [7] concerns the target T4, Tyrosyl-tRNA synthetase, putative (Trypanosoma cruzi (strain CL Brener)) (UniProt Q4DSP6).
T4 sequence (whole entry): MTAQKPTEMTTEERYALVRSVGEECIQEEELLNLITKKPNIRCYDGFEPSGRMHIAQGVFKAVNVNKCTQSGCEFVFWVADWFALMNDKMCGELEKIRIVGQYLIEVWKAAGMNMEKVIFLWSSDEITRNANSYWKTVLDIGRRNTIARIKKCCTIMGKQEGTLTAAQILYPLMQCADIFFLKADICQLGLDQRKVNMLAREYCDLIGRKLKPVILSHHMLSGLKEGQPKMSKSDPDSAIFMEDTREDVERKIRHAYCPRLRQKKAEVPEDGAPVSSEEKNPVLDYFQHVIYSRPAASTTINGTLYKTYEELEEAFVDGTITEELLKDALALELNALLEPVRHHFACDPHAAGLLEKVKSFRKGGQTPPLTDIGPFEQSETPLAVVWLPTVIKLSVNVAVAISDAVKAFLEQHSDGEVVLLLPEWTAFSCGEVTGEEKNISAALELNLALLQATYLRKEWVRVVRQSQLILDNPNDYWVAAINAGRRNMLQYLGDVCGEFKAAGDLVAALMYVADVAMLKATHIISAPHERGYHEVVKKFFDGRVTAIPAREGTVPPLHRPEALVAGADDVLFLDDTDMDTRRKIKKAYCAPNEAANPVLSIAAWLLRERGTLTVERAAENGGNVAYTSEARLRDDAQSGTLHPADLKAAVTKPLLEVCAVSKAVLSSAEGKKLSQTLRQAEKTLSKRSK
The test is described as follows: Trypanosoma cruzi tyrosyl tRNA synthetase (TcYRS) _High Tyrosine SOP. Note: in the data most compounds retested in dose-response had high values. To be noted: 30 µM. The test is classed as functional.

Test [8] addresses T4, Tyrosyl-tRNA synthetase, putative (Trypanosoma cruzi (strain CL Brener)). The test is described as follows: Trypanosoma cruzi tyrosyl tRNA synthetase (TcYRS) SOP. It counts as functional. The settings on record: 30 µM.
Test [9] deals with Chromo domain-containing protein 1 (Saccharomyces cerevisiae (strain ATCC 204508 / S288c) (Baker's yeast)) (UniProt P32657). As to the kind of experiment: ScCHD-1 Enzyme Inhibition Assay. Note: in the data most compounds retested in dose-response had high values. The test is classed as functional. To be noted: 30 µM.
Chain of Chromo domain-containing protein 1 (Saccharomyces cerevisiae (strain ATCC 204508 / S288c) (Baker's yeast)) (P32657 whole entry, the tested form may be a part): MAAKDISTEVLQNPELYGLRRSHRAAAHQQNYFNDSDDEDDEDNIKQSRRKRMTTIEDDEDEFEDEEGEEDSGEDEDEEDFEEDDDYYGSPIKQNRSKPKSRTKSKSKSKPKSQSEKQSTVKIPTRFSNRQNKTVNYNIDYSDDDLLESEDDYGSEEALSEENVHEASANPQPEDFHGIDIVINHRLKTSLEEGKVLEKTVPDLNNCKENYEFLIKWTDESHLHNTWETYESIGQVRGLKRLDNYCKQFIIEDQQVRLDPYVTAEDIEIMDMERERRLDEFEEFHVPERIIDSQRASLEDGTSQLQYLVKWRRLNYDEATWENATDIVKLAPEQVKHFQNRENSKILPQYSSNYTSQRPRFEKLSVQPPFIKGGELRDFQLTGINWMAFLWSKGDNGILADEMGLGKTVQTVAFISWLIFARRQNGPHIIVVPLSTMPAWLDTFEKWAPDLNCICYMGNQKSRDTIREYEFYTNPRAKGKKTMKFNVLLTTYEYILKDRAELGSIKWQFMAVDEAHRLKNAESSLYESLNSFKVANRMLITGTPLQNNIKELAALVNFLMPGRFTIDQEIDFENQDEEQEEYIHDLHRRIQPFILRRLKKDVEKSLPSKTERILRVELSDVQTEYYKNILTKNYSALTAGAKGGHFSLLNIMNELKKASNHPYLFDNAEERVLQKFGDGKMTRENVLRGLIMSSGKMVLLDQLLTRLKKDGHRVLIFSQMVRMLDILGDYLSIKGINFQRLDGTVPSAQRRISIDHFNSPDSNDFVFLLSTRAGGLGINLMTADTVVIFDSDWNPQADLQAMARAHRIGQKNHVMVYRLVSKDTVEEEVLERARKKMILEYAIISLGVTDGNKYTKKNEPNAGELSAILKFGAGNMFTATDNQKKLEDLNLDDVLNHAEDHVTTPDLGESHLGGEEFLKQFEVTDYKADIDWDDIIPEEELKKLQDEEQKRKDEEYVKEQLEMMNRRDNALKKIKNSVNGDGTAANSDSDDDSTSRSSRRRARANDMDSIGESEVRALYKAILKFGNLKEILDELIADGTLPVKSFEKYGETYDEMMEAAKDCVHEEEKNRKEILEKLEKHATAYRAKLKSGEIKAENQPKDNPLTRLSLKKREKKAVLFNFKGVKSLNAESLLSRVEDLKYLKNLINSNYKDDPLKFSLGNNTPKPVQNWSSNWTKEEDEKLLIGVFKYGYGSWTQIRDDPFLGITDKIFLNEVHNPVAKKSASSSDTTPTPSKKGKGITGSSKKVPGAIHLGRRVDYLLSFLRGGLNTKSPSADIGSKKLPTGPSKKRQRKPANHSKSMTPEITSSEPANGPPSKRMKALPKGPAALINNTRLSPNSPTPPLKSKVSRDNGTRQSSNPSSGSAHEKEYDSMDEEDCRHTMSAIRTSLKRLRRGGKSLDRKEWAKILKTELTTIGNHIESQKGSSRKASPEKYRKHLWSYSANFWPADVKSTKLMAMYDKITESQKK

For some assays here: Entries with a potency or affinity are not part of this list.

Chain of Protein translocase subunit SecA (Escherichia coli (strain K12)) (P10408 whole entry): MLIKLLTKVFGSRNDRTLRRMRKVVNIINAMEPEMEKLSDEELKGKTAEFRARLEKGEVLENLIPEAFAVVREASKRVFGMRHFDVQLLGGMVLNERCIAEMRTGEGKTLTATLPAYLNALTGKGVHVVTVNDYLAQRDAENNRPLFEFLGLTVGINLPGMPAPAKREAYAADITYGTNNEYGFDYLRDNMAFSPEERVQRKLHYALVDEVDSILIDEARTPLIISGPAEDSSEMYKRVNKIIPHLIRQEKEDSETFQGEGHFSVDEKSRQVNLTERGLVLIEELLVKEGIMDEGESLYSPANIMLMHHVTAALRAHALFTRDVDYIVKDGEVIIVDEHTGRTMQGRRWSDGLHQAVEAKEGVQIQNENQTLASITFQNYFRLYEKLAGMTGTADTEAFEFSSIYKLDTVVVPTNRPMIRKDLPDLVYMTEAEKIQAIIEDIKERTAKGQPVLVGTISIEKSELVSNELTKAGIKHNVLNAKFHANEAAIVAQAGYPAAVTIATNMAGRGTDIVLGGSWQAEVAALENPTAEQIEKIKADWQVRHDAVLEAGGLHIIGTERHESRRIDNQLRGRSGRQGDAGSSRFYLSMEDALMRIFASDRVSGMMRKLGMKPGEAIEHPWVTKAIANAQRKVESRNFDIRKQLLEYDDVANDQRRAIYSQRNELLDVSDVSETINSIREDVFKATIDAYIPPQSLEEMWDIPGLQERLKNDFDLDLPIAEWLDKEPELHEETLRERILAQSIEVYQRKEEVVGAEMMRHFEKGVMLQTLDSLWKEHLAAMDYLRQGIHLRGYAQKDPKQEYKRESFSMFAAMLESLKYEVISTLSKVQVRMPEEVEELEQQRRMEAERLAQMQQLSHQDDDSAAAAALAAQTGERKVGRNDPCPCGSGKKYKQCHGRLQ

`O=C1OCCN1CCOc1nc(-c2ccccc2Cl)no1`: the Percent Effect in test [1] was -6.78%; in test [2], 16.4%; in test [3], -3.77%; in test [4], 15.8%; with Trypanosoma cruzi it was 4.7%; in test [5], 8.64%. Moreover, the Percent Effect in [6] is 12.1%; in the test filed under Homo sapiens, 7.15%; in [7], 5.38%; in [8], 12.5%; in test [9] it was -6.2%.

As to `c1coc(-c2nnc(CN3CCOC(Cn4cccn4)C3)o2)c1` (stereo not given), the Percent Effect in [1] was -5.27%; in test [2], 7.59%; in test [3] it was -2.15%; in test [4], 1.36%; with Trypanosoma cruzi, 6.89%; in test [5] it was 0.76%. The Percent Effect was 11.6% in test [6]; 8.37% in the test listed under Homo sapiens; 5.42% in test [7]; 13.9% in [8]; -6.49% in test [9].

Take `Cc1ncc(-c2nc3cc(S(=O)(=O)N4CCCC4)ccc3n2C)cn1`: the Percent Effect was -5.62% in test [1]; 5.48% in test [2]; 12.1% in test [3]; -7.83% in [4]; 0% in the test with Trypanosoma cruzi; 6.36% in test [5]. Also, the Percent Effect was 2.13% in [6]; 14.1% in the test filed under Homo sapiens; 6.45% in test [7]; 15% in [8]; -1.23% in test [9].

With `Cc1c(C2CCCN(C(=O)Cc3ccccn3)C2)n2c(nc1=O)CCC2` (stereo not given), the Percent Effect in test [1] is -4%; in [2], 12.2%; in [3], 4.92%; in test [4] it was -3.29%; in the test on Trypanosoma cruzi, -5.53%; in [5], 0.696%. Further, the Percent Effect in [6] is 15.3%; in the test filed under Homo sapiens, 14.5%; in test [7] it was 6.45%; in [8], 6.49%; in test [9], -11.6%.

For the compound `COc1ccc(-c2cc(C3CCCCCN3S(=O)(=O)N(C)C)on2)cc1` (stereo not given), the Percent Effect is -2.23% in [1]; -14.9% in [2]; 6.56% in [3]; -4.82% in test [4]; 4.54% in the test with Trypanosoma cruzi; -1.16% in [5]. Also, the Percent Effect in test [6] was 14.3%; in the test filed under Homo sapiens it was 12.8%; in [7] it was -50.5%; in [8] it was -66.2%; in [9], -12.7%.

Consider `O=C(c1ccc(F)c(F)c1)N1CCCC1CN1CCCC1` (stereo not given), for which the Percent Effect in [1] was -1.25%; in [2], 7.89%; in [3], -2.36%; in test [4], -14.5%; in the test on Trypanosoma cruzi, -3.02%; in [5] it was -3.55%. Besides, the Percent Effect in [6] was 15.2%; in the test filed under Homo sapiens, -11.1%; in [7], 7.45%; in test [8], 18.2%; in test [9] it was -8.37%.

Take `CCOCCn1nc(C)cc1C(=O)N1CCOCC(CO)C1` (stereo not given): the Percent Effect is -2.3% in [1]; 18.9% in [2]; 0.311% in test [3]; 24.4% in [4]; 7.14% in the test with Trypanosoma cruzi; 31.9% in test [5]. Further, the Percent Effect in test [6] is 22.1%; in the test filed under Homo sapiens, 1.44%; in [7], 3.7%; in [8] it was 12.2%; in test [9], -10.6%.

Regarding `Cc1cnn(CC2CN(CC(=O)Nc3sccc3C#N)CCO2)c1` (stereo not given), the Percent Effect in test [1] is -4.12%; in [2] it was 7.89%; in test [3] it was 0.0642%; in test [4], 13%; in the test on Trypanosoma cruzi, 0.564%; in [5] it was 5.75%. Also, the Percent Effect is 3.17% in test [6]; 18.2% in the test filed under Homo sapiens; 4.41% in [7]; 7.32% in test [8]; -1.67% in test [9].

`Cc1ccc(NC(=O)N2CCN(Cc3noc(C4CC4)n3)CC2)cc1`: the Percent Effect in test [1] was -10.7%; in [2], -1.27%; in [3], 5.38%; in test [4], -5.9%; in the test on Trypanosoma cruzi, -3.38%; in test [5], -4.09%. For the same compound, the Percent Effect in [6] is 10.1%; in the test listed under Homo sapiens, 10.8%; in test [7], -1.04%; in test [8] it was -5.06%; in test [9], -24.6%.

`Cc1nc(C)n(C2CCCN(C(=O)Cc3n[nH]c4ccccc34)C2)n1` (stereo not given): the Percent Effect in test [1] was -5.17%; in test [2], -2.6%; in [3], 5.72%; in test [4] it was 7.39%; in the test on Trypanosoma cruzi, 1.69%; in [5] it was -7.47%. The Percent Effect in test [6] was 4.56%; in the test listed under Homo sapiens it was 5.91%; in test [7], 5.83%; in test [8] it was 14.6%; in [9], -7.79%.
